Records with an inconclusive call do not appear. A number with no mark means an inactive call. Active and inactive are the calls of the source. The call rests on the fitted dose curve; in most records, active means well fitted inhibition curve with a large enough effect; inconclusive means small, poorly fitted or top-dose-only effect; inactive means no such curve, though single readings can be large or run the other way.
Test: BET inhibitor-based combinations targeting novel dependencies in MECOM-rearranged (r) AML: UCSD-AML1 cell line (AID 2202235); further: nearly all actives have a fitted effect of over 40% in size;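 on viability (% of control): plate controls were DMSO vehicle wells for no effect and blank wells for full effect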
Settings: UCSD-AML1 AML cells viability, CellTiter-Glo, 48 h; series mostly up to 46 µM; viability (% of control): at the top concentration
Text: Ecotropic viral insertion site 1 (EVI1) is located on chromosome 3q26.2 as part of the MECOM (MDS and EVI1 complex) locus. Under normal hematopoiesis, EVI1 is a regulator of hematopoietic stem cell maintenance and self-renewal and EVI1 levels decrease as the cells differentiate. In approximately 5-10% of de novo acute myeloid leukemia (AML) EVI1 is aberrantly expressed, including Chromosomal inv(3)(q21;q26.2) or t(3;3)(q21;q26.2) alterations (MECOM-r) that account for about 50% of AML with EVI1 overexpression 31. AMLs with high levels of EVI1 have a poor prognosis and an overall survival time averaging between 10-14 months. EVI1 overexpression confers resistance in leukemia cells, highlighting the need to develop new targeted therapies for EVI1 overexpressing AMLs. Here, we performed an unbiased chemical drug screening by evaluating the single agent activity of a collection of 2,480 oncology-focused, approved and investigational drugs (NCATS Mechanism Interrogation Plates, MIPE v5.0) against a panel of seven AML cell lines. These included four MECOM-r cell-lines (AML-191, AML-194, UCSD-AML1 and HNT-34) and three non-MECOM-r AMLs (MV4-11, OCI-AML3 and SET-2). Exploiting the mechanistic redundancy built in the library, we identified target-level sensitivities in MECOM-r AML cells and relative activity as compared to other AML subtypes.
A collection of 2480 mechanistically annotated dugs (MIPE v5.0) was used to screen four 3q26.2 rearranged AML cell lines and three non-3q26.2 rearranged AML cell lines. This library purposely exploits redundancy by including multiple inhibitors of key onco-targets, while simultaneously encompassing mechanistic diversity, targeting more than 800 distinct mechanisms of action. Briefly, cells were seeded in 5 uL of growth media using a Multidrop Combi dispenser into 1536 well white polystyrene tissue culture treated plates (Corning) at a density of 500cells/well. For each cell-line, for each of the 2480 drugs in MIPE v5.0 library, an 11-point dose curve was generated via a 1536 pin-tool. Plates were incubated for 48 hr at standard incubator conditions, covered by a stainless steel gasketed lid to prevent evaporation. Cell viability was determined by luminescence based, Cell Titer Glo assay (Promega). In detail, 3 uL of Cell Titer Glo were added to each well and plates were incubated at room temperature for 15 min with a stainless-steel lid in place. Luminescence readings were taken using a Viewlux (PerkinElmer) with a 2 s exposure time per plate. Compound dose-response curves were normalized to DMSO and empty well controls on each plate. Quantitative drug activity data from dose-response curves was determined utilizing area Under the Curve (AUC) and Z-transformed AUC (Z-AUC, a mean-centering transformation applied to each individual cell-line screened).
Potency means the concentration at half of the fitted maximal effect.

Row | Structure (SMILES) | viability (% of control) | Potency
1 | C[C@H]1[C@H](O)[C@@H](C)/C=C/C=C/CC/C=C/C=C/C=C/C=C/[C@H](O[C@@H]2O[C@H](C)[C@@H](O)[C@H](N)[C@@H]2O)C[C@@H]2O[C@](O)(C[C@@H](O)[C@H](O)CC[C@@H](O)C[C@@H](O)C[C@@H](O)CC(=O)O[C@H]1C)C[C@H](O)[C@H]2C(=O)O | 94% | 
2 | COc1cccc2c1C(=O)c1c(O)c3c(c(O)c1C2=O)C[C@@](O)(C(=O)CO)CC3OC1CC(N2CCOC(OC)C2)C(O)C(C)O1 (stereo not given in full) |  | 4.7 nM (active)
3 | O=c1cccc2n1CC1CNC[C@H]2C1 | 106% | 
4 | C/C(=C\c1csc(C)n1)[C@@H]1C[C@@H]2O[C@@H]2CCC[C@H](C)[C@H](O)[C@@H](C)C(=O)C(C)(C)[C@@H](O)CC(=O)O1 |  | 18.6 nM (active)
5 | C/C(O)=C(\C#N)C(=O)Nc1cc(Br)ccc1Br | 109% | 
6 | CC[C@@H](C(N)=O)N1CCCC1=O | 102% | 
7 | Cn1cc(C2=C(c3cn(C4CCN(Cc5ccccn5)CC4)c4ccccc34)C(=O)NC2=O)c2ccccc21 | 112% | 
8 | CCOC(=O)Nc1ccc(NCc2ccc(F)cc2)cc1N | 105% | 
9 | Cn1c(COP(=O)(NCCBr)NCCBr)cnc1[N+](=O)[O-] | 104% | 
10 | C=C(C)[C@H]1Cc2c(ccc3c2O[C@@H]2COc4cc(OC)c(OC)cc4[C@@H]2C3=O)O1 |  | 934 nM (active)
11 | CCN1CCN(C(=O)Cc2ccc(Nc3ncc(F)c(Nc4ccc(C(=O)Nc5ccccc5Cl)cc4)n3)cc2)CC1 |  | 3720 nM (active)
12 | O=C(Nc1ccncc1)C(=O)c1cn(Cc2ccc(Cl)cc2)c2ccccc12 |  | 332 nM (active)
13 | O=C1C=CC[C@@H]2[C@H]3CCCN4CCC[C@@H](CN12)[C@@H]34 | 101% | 
14 | Cc1c(N)nc([C@H](CC(N)=O)NC[C@@H](N)C(N)=O)nc1C(=O)N[C@H](C(=O)N[C@@H](C)[C@H](O)[C@@H](C)C(=O)N[C@@H](C(=O)NCCc1nc(-c2nc(C(=O)NCCC[S+](C)C)cs2)cs1)[C@@H](C)O)C(O[C@H]1O[C@H](CO)[C@H](O)[C@@H](O)[C@H]1O[C@H]1O[C@H](CO)[C@@H](O)[C@H](OC(N)=O)[C@@H]1O)c1cnc[nH]1 (stereo not given in full) | 109% [at 15.6 µM] | 
15 | N[C@@H](Cc1ccc(N(CCCl)CCCl)cc1)C(=O)O |  | 2950 nM (active)
16 | O=C(NCCCNc1nc(Nc2ccc(N3CCOCC3)cc2)ncc1C1CC1)C1CCC1 |  | 9340 nM (active)
17 | C[C@]12CC[C@H]3[C@@H](CC[C@@]45O[C@@H]4C(O)=C(C#N)C[C@]35C)[C@@H]1CC[C@@H]2O | 117% | 
18 | Cn1c(CCCC(=O)O)nc2cc(N(CCCl)CCCl)ccc21 |  | 18600 nM (active)
19 | O=C(NCC1CCOCC1)c1cnc(Nc2ccc(Cl)cc2Cl)nc1C(F)(F)F | 97.9% | 
20 | O=C(O)C(=O)c1cn(Cc2ccccc2)c2ccc(-c3ccc(OC(F)(F)F)cc3)cc12 | 113% | 

Row | Structure (SMILES) | viability (% of control) | Potency
21 | Cc1cccc(C)c1NC(=O)CN1CCCC1=O | 108% | 
22 | CN[C@@H]1Cc2cccc3[nH]c(=O)n(c23)C1 | 112% | 
23 | Cc1ccccc1-n1c(Cn2ncc3c(N)ncnc32)nc2cccc(C)c2c1=O | 99.1% | 
24 | CC(C)(O)/C=C\C(=O)[C@](C)(O)[C@H]1[C@H](O)C[C@]2(C)[C@@H]3CC=C4[C@@H](C=C(O)C(=O)C4(C)C)[C@]3(C)C(=O)C[C@@]12C |  | 148 nM (active)
25 | Cc1[nH]ncc1-c1cc2nc([C@@H]3CC4CCN3CC4)[nH]c(=O)c2s1 |  | 9340 nM (active)
26 | Cc1sc2c(c1C)C(c1ccc(Cl)cc1)=N[C@@H](CC(=O)OC(C)(C)C)c1nnc(C)n1-2 |  | 742 nM (active)
27 | CN(C)[C@@H]1C(=O)C(C(N)=O)=C(O)[C@@]2(O)C(=O)C3=C(O)c4c(O)cccc4[C@@](C)(O)[C@H]3[C@H](O)[C@@H]12 | 108% | 
28 | C#CCN(C)[C@H](C)Cc1ccccc1 | 106% | 
29 | CC[C@H]1/C=C\C=C/C[C@@H](C)[C@H](O)[C@@](C)(O)C(=O)[C@@H](C)[C@H](O)[C@@H](C)C(=O)[C@@H](C)[C@H](O)[C@@H](C)/C=C\C(=O)O[C@@H]2[C@H](C)[C@H](CC1)O[C@]1(CC[C@H](C)[C@H](C[C@@H](C)O)O1)[C@H]2C |  | 7420 nM (active)
30 | C[C@]12CC[C@H](O)CC1=CC[C@@H]1[C@@H]2CC[C@]2(C)C(=O)CC[C@@H]12 | 112% | 
31 | CC1=C(O)C(=O)C=C2C1=CC=C1[C@@]2(C)CC[C@@]2(C)[C@@H]3C[C@](C)(C(=O)O)CC[C@]3(C)CC[C@]12C |  | 1050 nM (active)
32 | C/C=C(/C)C(=O)O[C@H]1C(C)=C2[C@H]([C@@H]1OC(=O)CCCCCCC)[C@@](C)(OC(C)=O)C[C@H](OC(=O)CCC)[C@@]1(O)[C@H]2OC(=O)[C@@]1(C)O |  | 132 nM (active)
33 | CCC1(c2ccc(N)cc2)CCC(=O)NC1=O (stereo not given) | 108% | 
34 | CCNC(=O)CC1N=C(c2ccc(Cl)cc2)c2cc(OC)ccc2-n2c(C)nnc21 (stereo not given) |  | 9340 nM (active)
35 | C/C=C(\C)C(=O)N[C@@H](c1ccccc1)[C@@H](O)C(=O)O[C@H]1C[C@@]2(O)[C@@H](OC(=O)c3ccccc3)[C@@H]3[C@]4(OC(C)=O)CO[C@@H]4C[C@H](O)[C@@]3(C)C(=O)[C@H](OC(C)=O)C(=C1C)C2(C)C |  | 16.6 nM (active)
36 | COCC1(CO)C(=O)C2CCN1CC2 (stereo not given) |  | 5250 nM (active)
37 | C[C@]12Cc3cn[nH]c3C[C@@H]1CC[C@@H]1[C@@H]2CC[C@@]2(C)[C@H]1CC[C@]2(C)O | 84.7% | 
38 | C[C@@H]1CC[C@H]2[C@@H](C)C(=O)O[C@@H]3O[C@@]4(C)CC[C@@H]1[C@]32OO4 | 102% | 
39 | C[C@@H](C1CC[C@@]2(O)C3=CC(=O)[C@@H]4C[C@@H](O)[C@@H](O)C[C@]4(C)[C@H]3CC[C@]12C)[C@H](O)CCC(C)(C)O (stereo not given in full) | 105% | 
40 | COc1ccc(N(C(=O)Oc2c(C)cccc2C)c2ccnc(Nc3ccc(N4CCN(C)CC4)cc3)n2)c(OC)c1 | 91.9% | 

From PubChem BioAssay (NCATS)
